In article PMC8769072, “Proteome‐scale mapping of binding sites in the unstructured regions of the human proteome” (Molecular Systems Biology, 2022):

Target: KPNA4 68-487, O00629
Sequence (O00629 68-487): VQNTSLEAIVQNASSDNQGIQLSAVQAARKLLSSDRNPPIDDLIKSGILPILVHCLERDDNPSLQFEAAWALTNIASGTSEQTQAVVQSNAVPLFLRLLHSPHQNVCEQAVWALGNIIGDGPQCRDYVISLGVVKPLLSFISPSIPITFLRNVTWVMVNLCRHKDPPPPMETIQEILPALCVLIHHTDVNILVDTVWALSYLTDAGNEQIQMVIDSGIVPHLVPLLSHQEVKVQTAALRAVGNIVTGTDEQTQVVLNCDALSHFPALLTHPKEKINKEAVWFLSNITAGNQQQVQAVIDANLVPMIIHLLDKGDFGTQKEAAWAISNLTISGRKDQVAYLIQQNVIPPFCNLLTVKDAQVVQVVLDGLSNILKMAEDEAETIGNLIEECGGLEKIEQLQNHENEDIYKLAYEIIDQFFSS

Selected by phage display, active:
SPTILGKRSYEQHNGV [MTA1, Q13330] confidence 2
KRPHQEFGISSQGAYL [PDE3B, Q13370] confidence 2
GVKRTYSEVYPGQQYL [ZMIZ2, Q8NF64] confidence 3
SLAPVKRTYEQMEFPL [ADNP, Q9H2P0] confidence 3
WKRDSSGNKIMHPVSG [NUDT9, Q9BW91] confidence 2
GLKRPASQDFEYLQEE [NRK, Q7Z2Y5] confidence 2
AIKRGYDDLQTIVPTA [MLX, Q9UH92] confidence 2
HEISLKRSYESVEGNI confidence 3
KRPRYDDTVKINSMGG [ZNF318, Q5VUA4] confidence 3
GKRPYEAIEAGKAFRY [ZNF471, Q9BX82] confidence 2
RGLKRSLSEMEIGMVV [SRF, P11831] confidence 2
DHQFPAKRPRLSEPQG [HJURP, Q8NCD3] confidence 2
DLKRRLDSITSSQSSA [KDR, P35968] confidence 2
ELKRIKTEDGEGIVIA [FOXK2, Q01167] confidence 2
VHTTSKRPRLDPVLAD [FAM90A22P, A8MWA6] confidence 2
EDSIEPPHKRLALSSE [DMTF1, Q9Y222] confidence 3
AGVKRSAAEMYGSVTE [HNRNPC, P07910] confidence 3
MSSSPVKRQRMESALD [TALDO1, P37837] confidence 3
LESKRPRLEQVSDSHF confidence 2
ELKRKLEQEQKLVEVL [MKL2, Q9ULH7] confidence 3
AEQSKRPRLEVGHQGV [EP400, Q96L91] confidence 3
ESPSVKRMRLSEGWAT [MEF2C, Q06413] confidence 2

Target: KEAP1 321-609, Q14145
Sequence (Q14145 321-609): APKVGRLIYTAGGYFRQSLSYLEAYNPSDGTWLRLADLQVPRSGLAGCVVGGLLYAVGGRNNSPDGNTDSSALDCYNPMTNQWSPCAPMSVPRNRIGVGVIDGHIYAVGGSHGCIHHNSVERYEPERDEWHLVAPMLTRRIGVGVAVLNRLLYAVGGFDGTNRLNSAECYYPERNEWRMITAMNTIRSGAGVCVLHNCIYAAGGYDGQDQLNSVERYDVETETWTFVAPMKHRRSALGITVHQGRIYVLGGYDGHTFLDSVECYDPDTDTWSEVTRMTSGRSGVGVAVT

Selected by phage display, active:
TDELLRHPVTGEVVER [C6orf132, Q5T0Z8] confidence 4
PSPETGEAKRSAFVEV [PRDM8, Q9NQV8] confidence 3
LENNSETGELQPVLPE [TRIM37, O94972] confidence 2
YDPVTGEWKSLAKLPE [KLHL24, Q6TFL4] confidence 3
FDAVTGEFTGMPEQWA [PAK1, Q13153] confidence 3
PINPSTGELSTSSSSN [MCC, P23508] confidence 4
VLPDALTDGSDVVSDL [CFAP36, Q96G28] confidence 2

Target: MAP1LC3A 2-121, Q9H492

Selected by phage display, active:
GPDSFTVLGNSMPSVF [BCL9, O00512] confidence 4
WTDLENSIVSVERMQD [ABCC6, O95255] confidence 3

Target: MAP1LC3B 2-119, Q9GZQ8

Selected by phage display, active:
GPDSFTVLGNSMPSVF [BCL9, O00512] confidence 3
WTDLENSIVSVERMQD [ABCC6, O95255] confidence 2
